This is an account of results in the supplement of paper PMC6411743.

Molecules are shown by their SMILES. ± gives the standard deviation of the averaged measurements. Targets with the largest changes are over-represented here; the source holds about 5,400 in all.

For this test, the target named is T1, UniProt Q9NPI1|Q9NPI1-2.
T1 sequence (whole entry): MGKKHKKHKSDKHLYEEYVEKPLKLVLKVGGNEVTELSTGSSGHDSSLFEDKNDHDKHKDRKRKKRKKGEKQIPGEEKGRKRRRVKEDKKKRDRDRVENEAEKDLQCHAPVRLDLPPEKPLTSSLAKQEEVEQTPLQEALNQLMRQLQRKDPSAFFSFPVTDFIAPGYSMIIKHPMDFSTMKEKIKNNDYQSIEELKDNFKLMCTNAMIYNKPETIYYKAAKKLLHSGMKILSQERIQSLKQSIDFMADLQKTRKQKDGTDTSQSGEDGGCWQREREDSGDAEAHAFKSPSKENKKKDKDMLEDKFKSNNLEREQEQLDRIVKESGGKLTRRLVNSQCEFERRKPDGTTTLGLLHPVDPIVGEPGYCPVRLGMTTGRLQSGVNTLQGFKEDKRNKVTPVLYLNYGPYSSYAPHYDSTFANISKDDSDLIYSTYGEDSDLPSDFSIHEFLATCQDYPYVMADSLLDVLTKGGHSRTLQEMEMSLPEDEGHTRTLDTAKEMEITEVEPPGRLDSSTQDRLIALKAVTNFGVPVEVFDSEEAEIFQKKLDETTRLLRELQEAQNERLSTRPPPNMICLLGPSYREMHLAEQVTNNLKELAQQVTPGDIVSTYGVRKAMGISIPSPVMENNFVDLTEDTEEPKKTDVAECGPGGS
Nature of the test: NP40-soluble protein abundance relative to vehicle (solubility fold change) (ratio); higher = more soluble protein in presence of GTP. As to the method: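 Solubility proteome profiling in Jurkat crude lysate. Lysate was treated with Mg-GTP (0.1-10 mM) for 10 min at room temperature and 3 min at 37 °C, then solubilised with 0.8% NP40 and benzonase, followed by ultracentrifugation. Proteins were quantified by TMT10 LC-MS/MS; the value is the NP40-soluble abundance relative to the NP40-processed vehicle, from 3 independent experiments.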

As for `Nc1nc2c(ncn2[C@@H]2O[C@H](COP(=O)(O)OP(=O)(O)OP(=O)(O)O)[C@@H](O)[C@H]2O)c(=O)[nH]1` [guanosine triphosphate], the NP40-soluble protein abundance reads like this: (concentration: 0.1mM) 1.09 ± 0.029; (concentration: 0.5mM) 1.11 ± 0.036; (concentration: 1mM) 1.22 ± 0.041; (concentration: 2mM) 1.36 ± 0.098; (concentration: 4mM) 1.4 ± 0.18; (concentration: 6mM) 1.47 ± 0.2. The NP40-soluble protein abundance amounted to 1.58 ± 0.32 (concentration: 8mM) and 1.56 ± 0.28 (concentration: 10mM).
